This is one part of a sample in which hits are shown more often than they occur.
JMJD2E inh: qHTS Assay for Inhibitors of Human Jumonji Domain Containing 2E (JMJD2E). JMJD2E catalytic domain, FDH-coupled NADH fluorescence (FDH is formaldehyde dehydrogenase). Potency, µM (highest dose often 57.1 µM), inactives show at the highest dose activity change, negative = inhibition, hits mostly inhibitors. hit rate 1.6% among 230,000. AID 2147, 2009; active means well fitted inhibition curve with a large enough effect, not every such curve was filed as active; inconclusive means small, poorly fitted or top-dose-only effect, or another doubt; inactive means no such curve, though single readings can be large or run the other way;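 further: 0% = wells with enzyme and -100% = buffer wells without enzyme; nearly all actives have a fitted effect of over 50% in size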
GCN5L2 inh: qHTS Assay for Inhibitors of GCN5L2. Histone acetyltransferase KAT2A (Homo sapiens), Q92830. Potency, µM (series often up to 58.9 µM), for the others: at the highest dose activity change, negative = inhibition, usual class: inhibitors. hit rate 0.21% among 390,000. AID 504327, 2011. GCN5L2 HAT assay, ThioGlo1 CoA-SH fluorescence
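Titration-based screen in which CoA formation is detected via maleimide probe ThioGlo1 (50uM) turning fluorescent on thiol reaction; substrates H3(1-25) 75uM and acetyl-CoA 70uM, GCN5L2 20nM, 20 min incubation at room temperature.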
APE1 inh: qHTS Assay for Inhibitors of the Human Apurinic/apyrimidinic Endonuclease 1 (APE1); DNA repair nuclease/redox regulator APEX1 (Homo sapiens), P27695; recombinant APE1, TAMRA/BHQ-2 abasic DNA cleavage fluorescence; Potency, µM (doses to about 65.8 µM), for inactives: top-dose activity change, negative = inhibition, most hits filed as inhibitors; hit rate 0.35% among 350,000;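 further: plate controls were vehicle for no effect and reference inhibitor for full effect; nearly all actives have a fitted effect of over 55% in size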
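Kinetic fluorescence read (525 ex/598 em nm, three reads 60 s apart) of AP-site incision; signal = third minus first read. Enzyme 0.75 nM, dual-labelled THF duplex 50 nM, compound preincubation 15 min RT.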
RECQ1 inh-1: qHTS Assay for Inhibitors of RecQ-Like Dna Helicase 1 (RECQ1); ATP-dependent DNA helicase Q1 (Homo sapiens), P46063; hit rate 0.54% among 240,000; RECQ1 DNA unwinding, red fluorescence kinetic read; Potency, µM (top dose mostly 57.3 µM), without a hit: top-dose activity, negative = inhibition, most hits filed as inhibitors;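 further: plate controls were vehicle for no effect and no enzyme for full effect; nearly all actives have a fitted effect of over 30% in size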
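50 nM RECQ1T1 preincubated 15 min with compound in Tris pH 8.0 buffer with MgCl2, DTT, Tween-20 and 2.5 ug/ml poly(dI-dC); started with 200 nM TAMRA/BHQ-2 forked duplex and 2 mM ATP. Unwinding read as fluorescence (525/598 nm), two reads 2 h apart.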
L3MBTL1 inh: qHTS Assay for the Inhibitors of L3MBTL1 | Lethal(3)malignant brain tumor-like protein 1 (Homo sapiens), Q9Y468 | AlphaScreen L3MBTL1–H3K9me1 peptide binding | Potency, µM (doses to about 57.1 µM), for the others: at the highest dose activity, negative = inhibition, actives largely listed as inhibitors | hit rate 0.66% among 230,000 | AID 485360, 2010; further: nearly all actives have a fitted effect of over 60% in size
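L3MBTL1 (50 nM) pre-complexed 30 min with biotinylated H3(1-15)K9me1 peptide (75 nM), then compounds added for 30 min at room temperature; AlphaScreen streptavidin donor/nickel chelate acceptor beads (10 ug/mL final) read after 30 min dark incubation.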
BLM helicase inh: qHTS Assay for Inhibitors of Bloom's syndrome helicase (BLM) | Potency, µM (highest dose often 56.1 µM), without a hit: at the highest dose activity change, negative = inhibition, usual class: inhibitors | hit rate 0.2% among 350,000 | recombinant BLM DNA unwinding, fluorescence dequenching;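 further: plate controls were vehicle for no effect and no enzyme for full effect; nearly all actives have a fitted effect of over 35% in size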
Target sequence (P54132 whole entry, looked up): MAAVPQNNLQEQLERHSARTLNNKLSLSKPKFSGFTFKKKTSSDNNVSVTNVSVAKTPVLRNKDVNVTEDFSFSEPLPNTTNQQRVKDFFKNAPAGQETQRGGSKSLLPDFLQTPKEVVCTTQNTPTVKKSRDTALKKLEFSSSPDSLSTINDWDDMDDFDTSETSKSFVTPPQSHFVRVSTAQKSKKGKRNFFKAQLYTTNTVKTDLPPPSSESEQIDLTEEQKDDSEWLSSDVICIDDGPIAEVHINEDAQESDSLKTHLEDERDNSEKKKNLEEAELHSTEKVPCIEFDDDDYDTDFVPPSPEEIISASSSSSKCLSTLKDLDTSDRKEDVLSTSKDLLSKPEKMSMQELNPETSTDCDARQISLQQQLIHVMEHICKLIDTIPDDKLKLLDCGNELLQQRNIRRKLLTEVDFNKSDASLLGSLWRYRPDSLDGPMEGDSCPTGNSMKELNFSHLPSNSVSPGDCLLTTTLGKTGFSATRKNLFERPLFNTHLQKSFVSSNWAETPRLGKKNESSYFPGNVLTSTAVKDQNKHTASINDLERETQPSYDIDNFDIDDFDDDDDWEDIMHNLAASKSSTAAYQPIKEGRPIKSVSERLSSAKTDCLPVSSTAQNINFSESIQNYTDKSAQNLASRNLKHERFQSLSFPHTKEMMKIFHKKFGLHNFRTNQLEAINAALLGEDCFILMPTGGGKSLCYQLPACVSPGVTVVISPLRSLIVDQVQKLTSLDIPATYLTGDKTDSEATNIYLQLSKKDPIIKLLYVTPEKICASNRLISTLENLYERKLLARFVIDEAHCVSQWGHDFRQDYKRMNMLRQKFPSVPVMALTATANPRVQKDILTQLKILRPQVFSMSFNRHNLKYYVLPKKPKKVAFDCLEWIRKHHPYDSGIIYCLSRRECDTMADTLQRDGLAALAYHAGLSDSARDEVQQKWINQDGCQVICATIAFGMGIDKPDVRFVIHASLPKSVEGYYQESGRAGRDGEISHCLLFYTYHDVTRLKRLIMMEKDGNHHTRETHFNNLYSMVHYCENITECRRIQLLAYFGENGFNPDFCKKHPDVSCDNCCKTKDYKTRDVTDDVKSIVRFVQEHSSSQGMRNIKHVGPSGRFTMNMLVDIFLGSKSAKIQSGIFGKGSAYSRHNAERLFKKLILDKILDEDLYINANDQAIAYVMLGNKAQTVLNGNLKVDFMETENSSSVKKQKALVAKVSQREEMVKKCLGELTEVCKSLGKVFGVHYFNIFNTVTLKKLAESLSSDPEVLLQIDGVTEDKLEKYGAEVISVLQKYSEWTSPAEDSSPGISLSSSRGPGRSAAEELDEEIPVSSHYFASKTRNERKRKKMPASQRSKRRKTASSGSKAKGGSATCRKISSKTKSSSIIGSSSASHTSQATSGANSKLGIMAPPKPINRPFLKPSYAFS
RECQ1 inh conf: Confirmation qHTS Assay for Inhibitors of RecQ-Like Dna Helicase 1 (RECQ1). shares compounds with RECQ1 inh-1. RECQ1 helicase DNA unwinding, fluorescence. Potency, µM (series often up to 229 µM), for inactives: top-dose activity change, negative = inhibition, hits mostly inhibitors. hit rate 28% among 610; further: nearly all actives have a fitted effect of over 45% in size
ADP FP counter: Counterscreen for RECQ1 Inhibitors: ADP Fluorescence Polarization Displacement Assay. hit rate 27% among 530. ADP fluorescence polarization displacement counterscreen. shares compounds with RECQ1 inh-1. Potency, µM (top dose mostly 228 µM), without a hit: at the highest dose activity change, negative = inhibition, usual class: inhibitors; further: nearly all actives have a fitted effect of over 45% in size
RECQ1 inh-2: Confirmation qHTS Assay for Inhibitors of RecQ-Like Dna Helicase 1 (RECQ1) - Round 2 Cherry Picks; Potency, µM (doses to about 119 µM), for inactives: at the top dose activity, negative = inhibition, usual class: inhibitors; hit rate 15% among 1,100; AID 504841, 2011; shares compounds with RECQ1 inh-1; recombinant RECQ1 DNA unwinding, red fluorescence; further: nearly all actives have a fitted effect of over 50% in size
* hit, by the source's call; i = inactive; ? = inconclusive; . = no result shown; [ ] = another dose, or the depositor's remark. Unless noted, the call rests on the fitted dose curve; in most records, active means well fitted curve in the direction sought with a large enough effect; inconclusive means small, poorly fitted or top-dose-only effect, or another doubt; inactive means no such curve, though single readings can be large; an effect the other way counts as inactive or inconclusive. Unless noted, on the % scale 0 is the no-effect control and ±100 the full control effect; potency means the concentration at half of the fitted maximal effect.

SMILES	JMJD2E inh	GCN5L2 inh	APE1 inh	RECQ1 inh-1	L3MBTL1 inh	BLM helicase inh	RECQ1 inh-2	others
COc1cccc(-c2nnc(SC(C(=O)c3c[nH]c4ccccc34)c3ccccc3)n2C)c1 (centres undefined)	6%	2%	-6%	-7%	0%	-4%	.	RECQ1 inh conf=2%;ADP FP counter=15%
CCOc1ccc2nc3cc(N)ccc3c(N)c2c1	?	?	?	i	.	?	.
CCCCn1c(SCC(=O)c2ccc(O)c(O)c2)nc2ccsc2c1=O	?	-4%	-9%	22µM*	-2%	-24%	8.9µM*
O=C1[C@H]2[C@H]3[C@H](O)[C@H](O)C/C(=N/OC[C@@H](O)COCc4ccco4)[C@H]3CC[C@@H]2C(=O)N1C1CCCCC1	.	.	9%[12.4 µM]	i[11.5 µM]	.	4%[12.4 µM]	.
COc1ccc(-c2cc3nc(-c4ccccc4)cc(N4CCCC(O)C4)n3n2)cc1 (centres undefined)	?	-5%	6%	?	38%	-12%	-11%
CCOC(=O)C1(CC2CC2)CCN(S(=O)(=O)/C=C/c2ccccc2)CC1	-6%	-15%	6%	?	26%	-5%	-17%
O=C(Nc1ccc(S(=O)(=O)Nc2nccs2)cc1)c1ccc(=O)[nH]c1	-16%	-5%	?	?	-29%	-28%	?
CN1/C(=C/C(=O)CSc2ccccc2C(=O)O)C(C)(C)c2ccccc21	3%	-15%	1%	5%	-15%	-5%	.
Cc1c(-n2c(SC(C)C(=O)NC(N)=O)nc3ccccc3c2=O)c(=O)n(-c2ccccc2)n1C (centres undefined)	-2%	-11%	4%	-2%	3%	4%	.	RECQ1 inh conf=1%;ADP FP counter=5%
CCCCCCC(NC(=O)c1ccc(C)cc1)C(=O)O (centres undefined)	.	-1%	-1%	.	-20%	.	.
O=C(c1c(O)cc(O)cc1O)C1c2c(cc(O)c3c2O[C@H](c2ccc(O)cc2)[C@@H](O)C3)OC1c1ccc(O)cc1 (some centres undefined)	.	-3%	-9%	.	?	.	.
Oc1cc(-c2ccc(N3CCCCC3)nc2)cc2cccnc12	.	0%	22%	.	7%	.	.
Cc1nn(Cc2c(Cl)cccc2Cl)c(C)c1C(=O)NCc1ccc(C)n1C	?	-12%	-4%	?	.	-5%	-9%
CC(C)(C)c1ccc(C(=O)CS(=O)(=O)c2ccccc2)cc1	1%	58%	14%	?	10%	-6%	-15%
N#Cc1c(SCC(=O)Nc2nccs2)sc2c(O)cc(=O)[nH]c12	.	?	12%	.	.	-30%	.
Nc1ccc(C(=O)N/N=C/c2cn(Cc3ccc(F)cc3)c3ccccc23)cc1	.	-37%	-2%	.	.	-13%	.
COC(=O)C(NC(=O)CCc1nnc2ccc(N3CCCCC3)nn12)C(C)C (centres undefined)	.	1%	15%	.	.	0%	.
O=C(CCS(=O)(=O)c1ccc(Br)cc1)NCc1cccs1	8%	-1%	?	?	.	1%	?
C#CCOCCOCCOCCNc1nc(N2CCN(C(=O)[C@H](CCCCN)n3cc([C@@H](N)CC(C)C)nn3)CC2)nc(N2CCN(C(=O)[C@H](CCCCN)n3cc([C@@H](N)CC(C)C)nn3)CC2)n1	7%	0%	-4%	38%	-6%	52%	.
Cc1cc(C(=O)N/N=C/c2cccc([N+](=O)[O-])c2)c2ccccc2n1	-6%	1%	-7%	?	1%	-1%	.
N#Cc1c(-c2cccc(C(F)(F)F)c2)no[n+]1[O-]	.	.	-8%	.	.	.	.
CCn1c(CSc2nnc3ccccn23)nc2cc(C(=O)O)ccc21	-3%	-1%	-7%	10µM*	5%	-7%	56µM*	RECQ1 inh conf=45µM*;ADP FP counter=2µM*
CCn1c(CCCOc2ccc(Cl)cc2Cl)nnc1SCC(=O)Nc1cccc(F)c1	0%	2%	-2%	13µM*	8%	-3%	-15%	RECQ1 inh conf=10%[114 µM];ADP FP counter=-12%[91.9 µM]
CC1CCCN(C(=S)SCC(=O)c2cc(Br)cc(Br)c2O)C1 (centres undefined)	?	19%	-7%	?	-15%	-8%	-20%
CCC(C)OC(=O)/C(C#N)=C\c1ccc(-c2cccc(C(F)(F)F)c2)o1 (centres undefined)	.	-4%	.	.	.	-4%	.
SMILES	JMJD2E inh	GCN5L2 inh	APE1 inh	RECQ1 inh-1	L3MBTL1 inh	BLM helicase inh	RECQ1 inh-2	others
OC(COc1ccc(Cl)cc1)CN1CCN(c2cccc(Cl)c2)CC1 (centres undefined)	-3%	0%	10%	35µM*	.	-12%	?
Cc1noc(C)c1COc1ccc(C(=O)Nc2cccnc2)cc1	-2%	-13%	-8%	0.89µM*	34%	-19%	-32%	RECQ1 inh conf=56µM*;ADP FP counter=126µM*
COc1ccc(-n2c(C)cc(/C=C/c3nc(O)c([N+](=O)[O-])c(=O)[nH]3)c2C)cc1	3%	-5%	?	?	?	-25%	?
COc1ccc(C2=Nn3c(nnc3-c3ccccc3C(F)(F)F)SC2)cc1O[C@H]1CCOC1	.	.	22%	.	.	.	.
N=C1/C(=C/c2cccn2-c2ccc([N+](=O)[O-])cc2)C(=O)N=C2SC=CN12	1%	1%	3%	-4%	-28%	-16%	.
O=[N+]([O-])c1ccc(CNc2ccc(F)cc2)s1	.	-17%	18%	.	-9%	-13%	.
